# Laboratory results taken from the supplement of paper PMC8728848.
# Many of the other results were omitted from the sample, so the strongest signals are more common in it than they were.
# B1: Spy 2007 (Streptococcus pyogenes), Q99XV3 (protein)
# chain: MKKGFFLMAMVVSLVMIAGCDKSANPKQPTQGMSVVTSFYPMYAMTKEVSGDLNDVRMIQSGAGIHSFEPSVNDVAAIYDADLFVYHSHTLEAWARDLDPNLKKSKVDVFEASKPLTLDRVKGLEDMEVTQGIDPATLYDPHTWTDPVLAGEEAVNIAKELGRLDPKHKDSYTKNAKAFKKEAEQLTEEYTQKFKKVRSKTFVTQHTAFSYLAKRFGLKQLGISGISPEQEPSPRQLKEIQDFVKEYNVKTIFAEDNVNPKIAHAIAKSTGAKVKTLSPLEAAPSGNKTYLENLRANLEVLYQQLK
# B2: Chaperone 60.2 (Mycobacterium tuberculosum), P9WPE7 (protein)
# chain: MAKTIAYDEEARRGLERGLNALADAVKVTLGPKGRNVVLEKKWGAPTITNDGVSIAKEIELEDPYEKIGAELVKEVAKKTDDVAGDGTTTATVLAQALVREGLRNVAAGANPLGLKRGIEKAVEKVTETLLKGAKEVETKEQIAATAAISAGDQSIGDLIAEAMDKVGNEGVITVEESNTFGLQLELTEGMRFDKGYISGYFVTDPERQEAVLEDPYILLVSSKVSTVKDLLPLLEKVIGAGKPLLIIAEDVEGEALSTLVVNKIRGTFKSVAVKAPGFGDRRKAMLQDMAILTGGQVISEEVGLTLENADLSLLGKARKVVVTKDETTIVEGAGDTDAIAGRVAQIRQEIENSDSDYDREKLQERLAKLAGGVAVIKAGAATEVELKERKHRIEDAVRNAKAAVEEGIVAGGGVTLLQAAPTLDELKLEGDEATGANIVKVALEAPLKQIAFNSGLEPGVVAEKVRNLPAGHGLNAQTGVYEDLLAAGVADPVKVTRSALQNAASIAGLFLTTEAVVADKPEKEKASVPGGGDMGGMDF
# Columns and labels:
# Assay in all cases: glycan array binding signal (z-score within array); higher = stronger binding
# Settings in all cases: glycan notation: IUPAC condensed, linker removed
# Fuc(a1-2)Gal(b1-4)GlcNAc = biological target: Fuc(a1-2)Gal(b1-4)GlcNAc
# Method in brief: (§1)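 The Consortium for Functional Glycomics database supplied 3228 glycan arrays, of which those lacking an available protein sequence were dropped. The binding signal, a within-array Z-score, was averaged across arrays of the same protein sequence and across linkers. Negative scores can be read as non-binding.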
# [1] = biological target: Fuc(a1-3)[Gal3S(b1-4)]GlcNAc
# Method in brief: as §1
# [2] = biological target: Fuc(a1-3)[Neu5Ac(a2-3)]Gal(b1-4)GlcNAc(b1-3)GalNAc
# Method in brief: as §1
# Gal(a1-6)Glc = biological target: Gal(a1-6)Glc
# Method in brief: as §1
# Gal(b1-4)Glc = biological target: Gal(b1-4)Glc
# Method in brief: as §1
# [3] = biological target: Gal(b1-4)GlcNAc(b1-2)Man(a1-6)Man(b1-4)GlcNAc(b1-4)GlcNAc
# Method in brief: as §1
# [4] = biological target: Gal3S(b1-3)[Fuc(a1-4)]GlcNAc
# Method in brief: as §1
# Gal3S(b1-4)Glc = biological target: Gal3S(b1-4)Glc
# Method in brief: as §1
# Gal6S(b1-4)GlcNAc6S = biological target: Gal6S(b1-4)GlcNAc6S
# Method in brief: as §1
# [5] = biological target: GalNAc(b1-4)GlcNAc(b1-2)Man(a1-3)[GalNAc(b1-4)GlcNAc(b1-2)Man(a1-6)]Man(b1-4)GlcNAc(b1-4)GlcNAc
# Method in brief: as §1
# [6] = biological target: GlcNAc(a1-4)Gal(b1-4)GlcNAc(b1-3)Gal(b1-4)Glc
# Method in brief: as §1
# [7] = biological target: GlcNAc(a1-4)Gal(b1-4)GlcNAc(b1-3)Gal(b1-4)[Fuc(a1-3)]GlcNAc(b1-3)Gal(b1-4)[Fuc(a1-3)]GlcNAc
# Method in brief: as §1
# GlcNAc(b1-4)GlcNAc = biological target: GlcNAc(b1-4)GlcNAc
# Method in brief: as §1
# [8] = biological target: GlcNAc(b1-4)GlcNAc(b1-4)GlcNAc(b1-4)GlcNAc(b1-4)GlcNAc
# Method in brief: as §1
# Kdn(a2-6)Gal(b1-4)GlcNAc = biological target: Kdn(a2-6)Gal(b1-4)GlcNAc
# Method in brief: as §1
# [9] = biological target: Man(a1-2)Man(a1-3)[Man(a1-6)]Man(a1-6)[Man(a1-2)Man(a1-3)]Man(b1-4)GlcNAc(b1-4)GlcNAc
# Method in brief: as §1
# [10] = biological target: Neu5Ac(a2-3)Gal(b1-3)GlcNAc6S
# Method in brief: as §1
# [11] = biological target: Neu5Ac(a2-3)Gal(b1-3)[Neu5Ac(a2-6)]GalNAc
# Method in brief: as §1
# Neu5Ac(a2-3)Gal(b1-4)Glc = biological target: Neu5Ac(a2-3)Gal(b1-4)Glc
# Method in brief: as §1
# [12] = biological target: Neu5Ac(a2-3)Gal(b1-4)GlcNAc6S
# Method in brief: as §1
# [13] = biological target: Neu5Ac(a2-3)Gal(b1-4)[Fuc(a1-3)]GlcNAc(b1-3)Gal(b1-4)GlcNAc
# Method in brief: as §1
# [14] = biological target: Fuc(a1-2)Gal(b1-4)GlcNAc(b1-3)Gal(b1-4)GlcNAc(b1-3)Gal(b1-4)GlcNAc
# Method in brief: as §1
# [15] = biological target: Fuc(a1-2)Gal(b1-4)GlcNAc6S
# Method in brief: as §1
# Fuc(a1-2)[Gal(a1-3)]Gal = biological target: Fuc(a1-2)[Gal(a1-3)]Gal
# Method in brief: as §1
# [16] = biological target: Gal(a1-3)Gal(b1-4)[Fuc(a1-3)]GlcNAc
# Method in brief: as §1
# Gal(b1-2)Gal = biological target: Gal(b1-2)Gal
# Method in brief: as §1
# [17] = biological target: Gal(b1-3)[Fuc(a1-4)]GlcNAc(b1-3)Gal(b1-4)GlcNAc
# Method in brief: as §1
# [18] = biological target: Gal(b1-3)[Fuc(a1-4)]GlcNAc(b1-3)Gal(b1-4)[Fuc(a1-3)]GlcNAc
# Method in brief: as §1
# Gal3S(b1-4)Glc6S = biological target: Gal3S(b1-4)Glc6S
# Method in brief: as §1
# Gal3S6S(b1-4)GlcNAc6S = biological target: Gal3S6S(b1-4)GlcNAc6S
# Method in brief: as §1
# [19] = biological target: GlcNAc(b1-4)Gal(b1-4)GlcNAc
# Method in brief: as §1
# [20] = biological target: Man(a1-2)Man(a1-3)[Man(a1-2)Man(a1-6)]Man
# Method in brief: as §1
# [21] = biological target: Man(a1-2)Man(a1-3)[Man(a1-2)Man(a1-6)]Man(a1-6)[Man(a1-2)Man(a1-2)Man(a1-3)]Man
# Method in brief: as §1
# [22] = biological target: Neu5Ac(a2-3)Gal(b1-4)[Fuc(a1-3)]GlcNAc(b1-3)Gal
# Method in brief: as §1
# [23] = biological target: Neu5Ac(a2-3)Gal(b1-4)[Fuc(a1-3)]GlcNAc(b1-6)[Gal(b1-3)]GalNAc
# Method in brief: as §1
# [24] = biological target: Neu5Ac(a2-6)Gal(b1-4)GlcNAc(b1-2)Man(a1-3)[GlcNAc(b1-2)Man(b1-4)GlcNAc(b1-2)Man(a1-6)]Man(b1-4)GlcNAc(b1-4)GlcNAc
# Method in brief: as §1
# [25] = biological target: Neu5Ac(a2-8)Neu5Ac(a2-8)Neu5Ac(a2-3)Gal(b1-4)Glc
# Method in brief: as §1
Binder,glycan array binding signal (z-score) (Fuc(a1-2)Gal(b1-4)GlcNAc),glycan array binding signal (z-score) [1],glycan array binding signal (z-score) [2],glycan array binding signal (z-score) (Gal(a1-6)Glc),glycan array binding signal (z-score) (Gal(b1-4)Glc),glycan array binding signal (z-score) [3],glycan array binding signal (z-score) [4],glycan array binding signal (z-score) (Gal3S(b1-4)Glc),glycan array binding signal (z-score) (Gal6S(b1-4)GlcNAc6S),glycan array binding signal (z-score) [5],glycan array binding signal (z-score) [6],glycan array binding signal (z-score) [7],glycan array binding signal (z-score) (GlcNAc(b1-4)GlcNAc),glycan array binding signal (z-score) [8],glycan array binding signal (z-score) (Kdn(a2-6)Gal(b1-4)GlcNAc),glycan array binding signal (z-score) [9],glycan array binding signal (z-score) [10],glycan array binding signal (z-score) [11],glycan array binding signal (z-score) (Neu5Ac(a2-3)Gal(b1-4)Glc),glycan array binding signal (z-score) [12],glycan array binding signal (z-score) [13],glycan array binding signal (z-score) [14],glycan array binding signal (z-score) [15],glycan array binding signal (z-score) (Fuc(a1-2)[Gal(a1-3)]Gal),glycan array binding signal (z-score) [16],glycan array binding signal (z-score) (Gal(b1-2)Gal),glycan array binding signal (z-score) [17],glycan array binding signal (z-score) [18],glycan array binding signal (z-score) (Gal3S(b1-4)Glc6S),glycan array binding signal (z-score) (Gal3S6S(b1-4)GlcNAc6S),glycan array binding signal (z-score) [19],glycan array binding signal (z-score) [20],glycan array binding signal (z-score) [21],glycan array binding signal (z-score) [22],glycan array binding signal (z-score) [23],glycan array binding signal (z-score) [24],glycan array binding signal (z-score) [25]
B1,0.299,0.277,5.41,-0.074,-0.461,-0.392,3.35,-0.543,5.95,3.5,0.12,3.22,-0.446,4.65,-0.715,-0.649,-0.663,1.08,0.127,1.47,0.479,–,–,–,–,–,–,–,–,–,–,–,–,–,–,–,–
B2,1.32,–,–,–,–,–,–,–,–,–,–,–,–,–,–,–,–,–,–,–,–,-0.159,4.33,-0.04,-0.652,-0.591,3.11,-0.254,4.1,3.22,-0.93,1.47,-1.16,-0.716,-0.295,3.89,-0.208
